Assay in all cases: NCI-60 one-dose screen, 48 h (100 = growth as untreated, 0 = no growth, -100 = all killed)
Holding throughout (conditions): 10 µM unless noted

Assay [1] has as its system SN12C renal.
In assay [2] the test system is UO-31 renal.
Assay [3] deals with TK-10 renal.
In assay [4] the test system is ACHN renal.
Assay [5] deals with CAKI-1 renal.
Assay [6] relates to A498 renal.
Assay [7] deals with CCRF-CEM leukemia.
In assay [8] the test system is MOLT-4 leukemia.
Assay [9] relates to SR leukemia.
The subject of assay [10] is RPMI-8226 leukemia.
Assay [11] concerns OVCAR-8 ovarian.
For assay [12], the system named is OVCAR-5 ovarian.
Assay [13] relates to OVCAR-4 ovarian.
The test system of assay [14] is SK-OV-3 ovarian.
The test system of assay [15] is IGROV1 ovarian.
For assay [16], the system named is HS 578T breast.
Assay [17] relates to NCI/ADR-RES ovarian.
In assay [18] the test system is OVCAR-3 ovarian.

This passage reports growth results from PubChem BioAssay (NCI).

Molecules are shown by their SMILES. About 83,000 compounds went through this panel and 20% of them were active in at least one assay; those are over-represented in the sample as a whole.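 Interpretation: 100, growth as untreated; towards 0, rising growth inhibition; 0, no net growth; 0 to -100, cell death. Compounds scoring below 10 were considered active.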 A number with no mark means an inactive call. Active and inactive are the calls of the source.

Turning to `CC1=C(NCCN2CCCC2)C(=O)c2c(OCc3ccc(F)c(Cl)c3)cccc2C1=O`, the growth in [1] is 71.2%; in assay [2], 42.8%; in assay [3] it was 69.1%; in assay [4], 83.8%; in assay [5], 50.2%; in assay [6], 38.7%. The growth in assay [7] was 40.6%; in assay [8], 44.3%; in [9], -14.3% (active); in [10], 50.4%; in assay [11] it was 74.8%; in assay [12], 72.7%. The growth in [13] is 70.5%; in assay [14] it was 93.7%; in assay [15], 67.6%; in assay [16], 79.7%; in assay [17] it was 75.2%.
In the case of `COc1ccccc1-c1ccc2c(N)c(C(=O)c3ccc4c(c3)OCO4)sc2n1`, the growth in assay [1] is 64.2%; in assay [2], 78.5%; in assay [3], 73.8%; in assay [4], 88.6%; in [5] it was 70.2%; in [6], 60.1%. Further, the growth in assay [7] is 60.2%; in assay [8] it was 36.6%; in assay [9], 9.21% (active); in [10] it was 62.2%; in assay [11] it was 73.8%; in assay [12], 87.7%. For the same compound, the growth in [13] was 95.7%; in [15], 78.1%; in assay [18], 69.8%; in [16], 87.6%; in [17], 38.7%.
As to `O=c1c2cccc3c(Nc4c(F)cccc4F)ccc(c32)c2nc3ccccc3n12`, the growth in [1] is 93.8%; in [2], 50.6%; in assay [4] it was 88%; in assay [5] it was 62%; in [6], 109%; in [7] it was 72.5%. Besides, the growth in assay [8] was 74.1%; in assay [9], 21.5%; in assay [10], 75.4%; in assay [11], 92.9%; in assay [12] it was 99.5%; in assay [13] it was 82.9%. In addition, the growth was 53.4% in assay [15], 91.5% in assay [18], 110% in assay [16] and 95.4% in assay [17].
Turning to `COc1ccc(C(=O)c2sc3nc4c(c(C(F)(F)F)c3c2N)CN(C(C)=O)CC4)cc1OC`, the growth in assay [1] is 93.7%; in assay [2] it was 46.3%; in [3] it was 86%; in [4], 79.1%; in assay [5], 80%; in assay [6], 58.1%. Moreover, the growth in assay [7] is 82.6%; in assay [8], 79.2%; in [9] it was 79.4%; in [10] it was 57.1%; in [12] it was 89.3%; in [13], 85.8%. Also, the growth is 87.2% in assay [14]; 98.2% in [15]; 95.9% in assay [18]; 81.6% in assay [16]; 84.7% in assay [17].
With `Cn1cc(-c2ccc(-c3cn(C)c4ncccc34)[nH]2)c2cccnc21`, the growth in assay [1] was 75.6%; in assay [2], -81.3% (active); in assay [3], -30% (active); in assay [4] it was 4.29% (active); in assay [5], 54.6%; in assay [6], 83.3%. The growth in [7] was 28.3%; in assay [10] it was 31.9%; in [11] it was 23.3%; in [12], -6.91% (active); in [13], -44.4% (active); in assay [14], 106%. Further, the growth is 73.8% in assay [15], -36.9% (active) in [18], 45.7% in [16] and 76% in assay [17].
Turning to `Cc1ccc(S(=O)(=O)n2cc(-c3csc(-c4cn(C)c5ncccc45)n3)c3ccccc32)cc1`, the growth is 77.6% in assay [1]; 57.3% in [2]; 91.3% in assay [3]; 53% in assay [4]; 48.1% in [5]; 52.2% in assay [6]. The growth in assay [7] was 37.4%; in assay [8] it was 49.3%; in [9], 2.53% (active); in assay [10], 71.1%; in assay [11] it was 80.5%; in [12], 81.9%. In addition, the growth in [13] is 71.5%; in [14], 70.2%; in assay [15], 56.3%; in assay [18], 30.3%; in assay [16] it was 85.8%; in [17] it was 43.3%.
For `Nc1c(C(=O)Nc2ccccc2Cl)sc2nc3c(cc12)CCCCCC3`, the growth in assay [2] was -8.93% (active); in assay [3], 24.2%; in [4], 10.1%; in assay [5], 57.7%; in assay [6] it was 50.1%; in assay [7] it was 25.5%. The growth in assay [8] is 39.8%; in assay [9] it was 13.2%; in assay [11], 48.8%; in assay [12], 60.9%; in [14] it was 43.9%; in assay [15] it was 25.9%. The growth was 21.5% in [18], 17.3% in [16] and 35% in assay [17].
Turning to `O=C(CCN1CCOCC1)Nc1ccc(Cn2nnc3c2C(=O)c2nnn(Cc4ccc(NC(=O)CCN5CCOCC5)cc4)c2C3=O)cc1`, the growth in [1] was -40.7% (active); in assay [2], 108%; in [3], 123%; in assay [4] it was 96.6%; in [5], 90.6%; in assay [6] it was 71.8%. The growth in assay [7] is -15.4% (active); in [10], 5.5% (active); in [11] it was 45.6%; in [12] it was 110%; in assay [13] it was -81.4% (active); in assay [15], -19.8% (active). The growth in [18] is -1.65% (active); in [16], 44.9%; in assay [17] it was 109%.
